The full list was thinned out, with hits kept by preference.
14-3-3g Raf: alters human 14-3-3 gamma binding to Raf peptide; P61981; FP, 14-3-3gamma / TMR-pS259-Raf peptide binding; inhibition, % at 40 µM; hit rate 0.19% among 160,000; in the data active means inhibition above about 30%;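 further: 0% = protein plus tracer without compound and 100% = blank with tracer alone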
Target sequence (P61981 whole entry, looked up): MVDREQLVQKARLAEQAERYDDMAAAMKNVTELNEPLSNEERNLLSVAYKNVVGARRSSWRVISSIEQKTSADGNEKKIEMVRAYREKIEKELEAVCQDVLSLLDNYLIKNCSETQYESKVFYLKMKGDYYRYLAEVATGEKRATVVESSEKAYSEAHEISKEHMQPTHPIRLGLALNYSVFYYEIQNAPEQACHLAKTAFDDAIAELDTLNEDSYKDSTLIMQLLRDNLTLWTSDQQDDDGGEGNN
An asterisk follows results filed as active.

SMILES	14-3-3g Raf
CCOc1ccc2ccccc2c1C(=O)Nc1c2c(nn1C(C)(C)C)CS(=O)C2 (centres undefined)	-8.4
Cc1nc(Cl)c(C(=O)O)c(C)c1[N+](=O)[O-]	-1.2
CC1CCCCN1S(=O)(=O)c1ccc2[nH]c(=O)cc(C(=O)NCc3ccccc3Cl)c2c1 (centres undefined)	-13.3
COc1ccc2c3c(cccc13)C(=O)c1ccccc1-2	32.5*
Oc1c(-c2ccc(F)cc2)c2nc3ccccc3nc2c2ccccc12	53.3*
O=C(CN(Cc1ccccc1)S(=O)(=O)c1ccc(F)cc1)NCc1ccccc1	3.2
O=C(O)CCCCCn1c(=S)[nH]c2ccsc2c1=O	-4.5
O=C(Nc1nnc(-c2ccc(F)cc2)s1)c1ccccc1[N+](=O)[O-]	-11.4
O=C1C(Cl)=C(NC2CCCCC2)C(=O)N1c1cccc(C(F)(F)F)c1	-2.6
Cc1ccc2cc3cc(C(=O)NC4CC4)oc3nc2c1	36.2*
COc1ccc(NC(=O)c2ccc(N3C(=O)c4ccc(C(=O)Nc5ccc(OC)cc5)cc4C3=O)cc2)cc1	-4.6
Cc1ccc(CCNC(=O)c2cc(=O)[nH]c3ccc(S(=O)(=O)N4CCCCC4C)cc23)cc1 (centres undefined)	-13.3
Nc1ccc2c3c(cccc13)C(=O)N(c1ccccc1)C2=O	86.8*
O=C(Nc1ccccc1)c1cccs1	6.4
CCc1ccc(O)c(N=Cc2cccc(C)c2O)c1	-20.2
CCCSc1nnc2c(n1)OC(c1ccc(N(CC)CC)cc1)Nc1ccccc1-2 (centres undefined)	39.0*
CC(C)Cn1c(C=Cc2ccc(Cl)cc2)nc2ccccc21	-7.6
COC(=O)CSc1ccc2c3c(cccc13)C(=O)c1ccccc1-2	20.2
CCCCSc1nnc2c(n1)OC(c1cccc(OC)c1OC)Nc1ccccc1-2 (centres undefined)	10.2
O=C1c2ccc(N3Cc4ccccc4C3)cc2C(=O)N1c1ccccc1	-10.1

High-throughput results deposited in PubChem by Emory University Molecular Libraries Screening Center.
